Experimental data as given in PubChem BioAssay (EPA / NIEHS).
Where “and” joins values, the source holds several entries; their conditions need not be identical. Equal values may be shown once. Records with an inconclusive call do not appear. Some structures have more than one record in an assay (separate samples or runs), and their calls can disagree. Calls of active or inactive are those of the source. Rule for the calls, unless noted: active = hit-call score of the fitted dose curve at least 0.9, where 1 is the maximum; inconclusive = response in the unintended direction; inactive = score below 0.9.

Tests used:
[1] = read-out: Cellular tumor antigen p53 (Homo sapiens) (UniProt P04637); assay: LTEA_HepaRG_TP53: Life Technologies and Expression Analysis (LTEA) Assay for Tumor Protein P53 (TP53) using HepaRG (AID 2283537; active = hit-call score of the fitted dose curve at least 0.9, where 1 is the maximum; inactive = score below 0.9); settings: mRNA level, 48 h; actives raise or lower the signal
Outline: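 Differentiated HepaRG cells in serum-free induction medium exposed 48 h in duplicate to 8 half-log concentrations, top 100 uM, 0.5% DMSO. TP53 mRNA by TaqMan qRT-PCR (Fluidigm), normalized to ACTB, GAPDH, POLR2A; fitted bidirectionally versus DMSO.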

[2] = read-out: UDP glucuronosyltransferase (UGT1A1), UGT1A1 (gene 54658); assay: LTEA_HepaRG_UGT1A1: Life Technologies and Expression Analysis (LTEA) Assay for UDP glucuronosyltransferase (UGT1A1) using HepaRG (AID 2283538; active = hit-call score of the fitted dose curve at least 0.9, where 1 is the maximum; inactive = score below 0.9); settings: mRNA level, 48 h; actives raise or lower the signal
Outline: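 HepaRG, 48 h chemical exposure (top 100 uM, half-log 8-pt, 0.5% DMSO vehicle), duplicate wells; qRT-PCR (TaqMan, Fluidigm array) for UGT1A1 mRNA, housekeeping-normalized; bidirectional curve fit vs DMSO baseline.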

[3] = read-out: UDP glucuronosyltransferase (UGT1A6), UGT1A6 (gene 54578); assay: LTEA_HepaRG_UGT1A6: Life Technologies and Expression Analysis (LTEA) Assay for UDP glucuronosyltransferase (UGT1A6) using HepaRG (AID 2283539; active = hit-call score of the fitted dose curve at least 0.9, where 1 is the maximum; inactive = score below 0.9); settings: mRNA level, 48 h; actives raise or lower the signal
Outline: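 qRT-PCR readout of UGT1A6 mRNA (normalized to ACTB/GAPDH/POLR2A) in differentiated HepaRG cells after 48 h chemical exposure; 8 concentrations, top 100 uM, half-log steps, 0.5% DMSO. Bidirectional curve fit relative to DMSO baseline.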

[4] = read-out: X-box binding protein 1 (XBP1), XBP1 (gene 7494); assay: LTEA_HepaRG_XBP1: Life Technologies and Expression Analysis (LTEA) Assay for X-box binding protein 1 (XBP1) using HepaRG (AID 2283540; active = hit-call score of the fitted dose curve at least 0.9, where 1 is the maximum; inactive = score below 0.9); settings: mRNA level, 48 h; actives raise or lower the signal
Outline: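 HepaRG, 48 h exposure, 8-pt half-log CRC top 100 uM, 0.5% DMSO vehicle, duplicates. Readout: TaqMan qRT-PCR of XBP1 mRNA, housekeeping-normalised (ACTB/GAPDH/POLR2A); bidirectional fit vs DMSO baseline.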

[5] = LTEA_HepaRG_LDH_cytotoxicity: Cytotoxicity Assessment in the Life Technologies and Expression Analysis (LTEA) Assay (AID 2283563);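 for AC50: LDH activity released into spent culture medium as a marker of cell death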
Outline: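 HepaRG (human liver line), 48 h exposure, 8-pt half-log series from 100 uM, 0.5% DMSO vehicle, duplicates. Read-out: LDH in spent medium. Positive-direction fit vs DMSO baseline.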

[6] = ATG_XTT_Cytotoxicity: Cytotoxicity Assessment in the Attagene TRANS-FACTORIAL HepG2 Assay (AID 2283584);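 for AC50: cells exposed to compound for 24 h before reading; active means loss of viability signal versus DMSO baseline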
Outline: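 XTT readout of cell number in transfected HepG2 cells, 24 h post-dosing; DMSO serves as negative control and baseline, with activity taken as loss of viability signal.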

[7] = TOX21_p53_BLA_p2_viability: Viability Assessment in the Tox21 HCT-116 p53 Agonism Beta-lactamase Assay, Phase 2 (AID 2283591);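 note: actives lower the ATP signal meaning cytotoxicity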
Outline: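 HCT116 p53-bla cells, 4000/well, dosed after 5 h plating (217-fold dilution of DMSO stocks) and incubated 16 h at 37C. Viability taken as cellular ATP by CellTiter-Glo luminescence after 30 min RT; signal loss marks cytotoxicity.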

[8] = biological target: Cellular tumor antigen p53 (Homo sapiens) (UniProt P04637); assay: TOX21_p53_BLA_p2_ratio: Tox21 HCT-116 p53 Agonism Beta-lactamase Assay, Ratio, Phase 2 (AID 2283592)
Outline: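 Readout: blue/green (460/530 nm) FRET emission ratio after 2 h CCF4-AM loading at room temperature, excitation 405 nm. HCT116 p53 bla cells, 16 h compound exposure at 37C, 5% CO2; agonist direction fitted against DMSO baseline.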

[9] = TOX21_p53_BLA_p3_viability: Viability Assessment in the Tox21 HCT-116 p53 Agonism Beta-lactamase Assay, Phase 3 (AID 2283593);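 note: cells exposed to compound for 16 h before reading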
Outline: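 HCT116 cells, 4000/well, dosed 5 h after plating by pin transfer (217-fold dilution from DMSO stock) and incubated 16 h at 37C, 5% CO2. Viability read as ATP luminescence with CellTiter-Glo after 30 min at room temperature.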

[10] = biological target: Cellular tumor antigen p53 (Homo sapiens) (UniProt P04637); assay: TOX21_p53_BLA_p3_ratio: Tox21 HCT-116 p53 Agonism Beta-lactamase Assay, Ratio, Phase 3 (AID 2283596)
Outline: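 Cells were seeded at 4000/well, rested 5 h at 37C, then dosed with DMSO compound solutions (217-fold dilution) for 16 h. CCF4-AM substrate was loaded for 2 h at room temperature, and the 460/530 nm emission ratio was fitted for gain of signal versus DMSO.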

Measured: AC50

Cellular tumor antigen p53 (Homo sapiens), sequence (P04637 whole entry, looked up): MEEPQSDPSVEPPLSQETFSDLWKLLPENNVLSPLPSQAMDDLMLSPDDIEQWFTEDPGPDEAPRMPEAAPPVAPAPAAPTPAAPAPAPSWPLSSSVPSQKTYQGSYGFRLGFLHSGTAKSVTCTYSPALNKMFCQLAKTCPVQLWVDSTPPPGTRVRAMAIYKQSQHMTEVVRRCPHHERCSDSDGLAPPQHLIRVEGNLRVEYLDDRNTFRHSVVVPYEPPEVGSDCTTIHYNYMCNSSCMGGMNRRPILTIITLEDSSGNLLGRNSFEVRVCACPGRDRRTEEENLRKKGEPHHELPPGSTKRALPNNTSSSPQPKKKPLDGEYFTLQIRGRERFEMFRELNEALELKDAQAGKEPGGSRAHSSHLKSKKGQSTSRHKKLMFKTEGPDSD

CCOC(=O)C(O)(c1ccc(Cl)cc1)c1ccc(Cl)cc1
inactive: [1] | [3] | [4] | [5] | [6] | [9]
active: [2] 67.4 µM | [7] 67.1 µM and 17.8 µM | [8] 63.8 µM and 32.9 µM | [9] 22 µM | [10] 55.2 µM and 50.6 µM

CN(C)CCO
not listed: [4]
inactive: all other assays above

Cc1ccccc1O
not listed: [2] | [9]
inactive: all other assays above

Clc1ccc(C(Cl)(Cl)Cl)cc1
inactive: all assays above

O=S(=O)(O)C(F)(F)C(F)(F)C(F)(F)C(F)(F)F
not listed: [4]
inactive: all other assays above

c1ccc(-c2ccccc2)cc1
not listed: [4] | [6]
inactive: all other assays above

Cc1ccc(O)c(C)c1
not listed: [2] | [6]
inactive: all other assays above

COc1ccc(O)c(C(C)(C)C)c1
not listed: [4] | [7]
inactive: all other assays above

CCCCCCCCOC(=O)c1ccccc1C(=O)OCCCCCCCC
not listed: [4]
inactive: all other assays above

ClC1=C(Cl)[C@]2(Cl)[C@@H]3[C@@H]4C[C@@H]([C@H]5O[C@@H]45)[C@@H]3[C@@]1(Cl)C2(Cl)Cl
active: [4] 0.0249 µM
not listed: [2] | [9]
inactive: all other assays above

CCCCCCCCCc1ccc(O)cc1
inactive: [1] | [3] | [5] | [6] | [7] | [8] | [9]
active: [2] 32.5 µM | [6] 151 µM

ClC1=C(Cl)[C@]2(Cl)[C@@H]3[C@@H](Cl)[C@H]4O[C@H]4[C@@H]3C1(Cl)C2(Cl)Cl
active: [7] 76.7 µM
not listed: [2]
inactive: all other assays above

CCCCCCOC(=O)c1ccccc1C(=O)OCCCCCC
active: [2] 62 µM
not listed: [7] | [8] | [10]
inactive: all other assays above

CCC(C)(c1ccc(O)cc1)c1ccc(O)cc1
active: [8] 87.1 µM and 71 µM | [10] 86.3 µM and 76.2 µM
inactive: all other assays above

C1CC2OC2CC1C1CO1 (configuration not stated)
not listed: [4] | [9]
inactive: all other assays above

C[C@]12CCC(=O)C=C1CC[C@@H]1[C@@H]2CC[C@]2(C)C(=O)CC[C@@H]12
not listed: [2]
inactive: all other assays above

CC(C)C(=O)OCC(C)(C)C(OC(=O)C(C)C)C(C)C (configuration not stated)
active: [9] 46.4 µM
not listed: [7]
inactive: all other assays above

Nc1ccc(-c2ccc(N)cc2)cc1
not listed: [2] | [6]
inactive: all other assays above

O=C(N[C@H]1CN2CCC1CC2)c1cc2ccoc2cn1
not listed: [4] | [6]
inactive: all other assays above

Cc1ccccc1[N+](=O)[O-]
not listed: [4]
inactive: all other assays above

ClC1=C(Cl)[C@]2(Cl)[C@@H]3[C@H]4C[C@H]([C@@H]5O[C@H]45)[C@@H]3[C@@]1(Cl)C2(Cl)Cl
active: [2] 2.04 µM
not listed: [6] | [8]
inactive: all other assays above

CO/C=C(/C(=O)OC)c1ccccc1COc1cccc(C(F)(F)F)n1
inactive: [4] | [6] | [7] | [9]
active: [1] 10.1 µM | [2] 20.5 µM | [3] 22.2 µM | [5] 21.2 µM | [8] 2.77 µM | [10] 6.17 µM

NS(=O)(=O)C(F)(F)C(F)(F)C(F)(F)C(F)(F)C(F)(F)C(F)(F)C(F)(F)C(F)(F)F
active: [1] 50 µM | [3] 13.3 µM | [4] 3.63 µM | [5] 31.4 µM | [9] 46.1 µM | [10] 47 µM
inactive: [6] | [7] | [8]

O=C(NC(=O)c1c(F)cccc1F)Nc1cc(Cl)c(OC(F)(F)C(F)F)c(Cl)c1
not listed: [4]
inactive: all other assays above

CCC(=O)O[C@H]1CC[C@H]2[C@@H]3CCC4=CC(=O)CC[C@]4(C)[C@H]3CC[C@]12C
active: [7] 70.4 µM | [8] 87.7 µM | [9] 82 µM
inactive: [1] | [3] | [4] | [5] | [6] | [7] | [8] | [9] | [10]

c1cc2ccc3cccc4ccc(c1)c2c34
active: [2] 10.7 µM
not listed: [4]
inactive: all other assays above

Clc1ccc(C(c2ccccc2Cl)C(Cl)(Cl)Cl)cc1 (configuration not stated)
active: [5] 77.5 µM | [7] 32.5 µM and 55.2 µM | [8] 47.2 µM and 74.1 µM | [9] 26.1 µM and 68.2 µM | [10] 46.3 µM
inactive: [1] | [3] | [4] | [6] | [10]

O=NN(c1ccccc1)c1ccccc1
inactive: [1] | [3] | [4] | [7] | [8] | [10]

N#Cc1ccc(N(CC(N)=O)CC(F)(F)F)cc1C(F)(F)F
inactive: [1] | [3] | [4] | [5] | [7]
